Test results reported in paper PMC7862700, “An all-to-all approach to the identification of sequence-specific readers for epigenetic DNA modifications on cytosine”.

Assays:
Assay in all cases: DAPPL (digital affinity profiling via proximity ligation, sequencing); 10 mM Tris-HCl pH 7.5, 50 mM NaCl, 1 mM DTT, 4% glycerol, room temperature, 30 min; GST-TFs on glutathione beads, 16-mer random dsDNA library, 0.1% formaldehyde crosslink after washing; high values mean tight binding
Conditions in all cases: protein: recombinant; tags: N-terminal GST; dsDNA, one strand shown
FEV = target: T1, FEV (Homo sapiens, UniProt Q99581 1-238)
T1 sequence: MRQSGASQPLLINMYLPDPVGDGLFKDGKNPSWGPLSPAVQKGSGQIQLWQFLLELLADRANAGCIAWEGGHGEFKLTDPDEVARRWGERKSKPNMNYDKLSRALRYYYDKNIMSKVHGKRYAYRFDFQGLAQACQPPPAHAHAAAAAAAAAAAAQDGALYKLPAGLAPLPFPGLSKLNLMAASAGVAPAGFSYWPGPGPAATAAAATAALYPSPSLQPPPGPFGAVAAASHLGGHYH
Outline: (§1)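 After expression in yeast as GST fusions, human transcription factors were bound to glutathione beads, DNA-barcoded and mixed with a tag-only sample. The pools were incubated with 200 nmole of a 16-mer random double-stranded DNA library in Tris/NaCl/DTT/glycerol buffer (30 min, room temperature), washed and crosslinked with 0.1% formaldehyde. Proximity ligation with BsaI/T4 ligase ran for 1 h at 37 °C, before PCR amplification and sequencing on an Illumina NextSeq500. Binding signal is a hexamer's read frequency for a factor divided by its frequency for the tag-only sample.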

ETV5 = ETV5 (Homo sapiens, UniProt P41161 1-510)
ETV5, sequence (P41161 whole entry): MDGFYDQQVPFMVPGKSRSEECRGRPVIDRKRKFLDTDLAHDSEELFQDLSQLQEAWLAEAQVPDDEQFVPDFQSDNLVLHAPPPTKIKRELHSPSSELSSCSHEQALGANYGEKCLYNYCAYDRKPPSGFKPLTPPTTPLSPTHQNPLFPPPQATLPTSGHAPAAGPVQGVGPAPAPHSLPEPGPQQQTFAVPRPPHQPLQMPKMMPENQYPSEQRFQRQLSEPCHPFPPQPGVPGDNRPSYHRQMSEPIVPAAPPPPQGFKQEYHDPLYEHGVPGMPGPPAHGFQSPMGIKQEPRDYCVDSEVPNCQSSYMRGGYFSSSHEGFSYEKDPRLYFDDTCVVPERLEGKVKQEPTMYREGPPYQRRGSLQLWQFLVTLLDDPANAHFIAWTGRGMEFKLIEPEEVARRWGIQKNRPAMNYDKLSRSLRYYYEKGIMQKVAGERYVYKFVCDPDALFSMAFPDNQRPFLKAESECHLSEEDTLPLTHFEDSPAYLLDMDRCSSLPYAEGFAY
Outline: as §1

SPIC = target: T2, SPIC (Homo sapiens, UniProt Q8N5J4 1-248)
T2 sequence: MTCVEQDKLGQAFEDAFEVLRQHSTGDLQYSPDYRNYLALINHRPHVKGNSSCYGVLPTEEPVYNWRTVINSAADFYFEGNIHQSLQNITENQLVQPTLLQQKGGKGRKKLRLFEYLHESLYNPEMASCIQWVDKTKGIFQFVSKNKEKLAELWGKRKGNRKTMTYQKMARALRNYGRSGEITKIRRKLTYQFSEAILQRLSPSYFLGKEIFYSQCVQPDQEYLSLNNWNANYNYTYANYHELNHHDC
Outline: as §1

ELF4 = ELF4 (Homo sapiens, UniProt Q99607 1-663)
ELF4, sequence (Q99607 whole entry): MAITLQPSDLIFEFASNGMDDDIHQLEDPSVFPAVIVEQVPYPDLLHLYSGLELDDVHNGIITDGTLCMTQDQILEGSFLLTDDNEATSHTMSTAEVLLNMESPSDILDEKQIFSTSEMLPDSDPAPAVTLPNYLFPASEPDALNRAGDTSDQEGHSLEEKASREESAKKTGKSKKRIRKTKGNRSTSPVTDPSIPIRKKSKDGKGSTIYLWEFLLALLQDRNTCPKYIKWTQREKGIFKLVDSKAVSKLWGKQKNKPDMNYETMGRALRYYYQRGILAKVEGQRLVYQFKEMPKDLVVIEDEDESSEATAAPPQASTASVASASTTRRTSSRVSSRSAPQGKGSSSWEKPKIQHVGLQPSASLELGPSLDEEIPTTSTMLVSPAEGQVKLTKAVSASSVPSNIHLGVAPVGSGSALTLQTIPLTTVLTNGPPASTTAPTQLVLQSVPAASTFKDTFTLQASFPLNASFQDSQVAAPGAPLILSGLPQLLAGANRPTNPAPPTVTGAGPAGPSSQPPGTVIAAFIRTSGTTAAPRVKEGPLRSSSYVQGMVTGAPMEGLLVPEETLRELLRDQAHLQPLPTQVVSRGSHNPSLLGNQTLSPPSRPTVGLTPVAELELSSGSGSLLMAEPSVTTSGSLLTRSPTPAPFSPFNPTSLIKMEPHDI
Outline: as §1

ELK4 = target: T3, ELK4 (Homo sapiens, UniProt P28324-2 1-405)
T3 sequence: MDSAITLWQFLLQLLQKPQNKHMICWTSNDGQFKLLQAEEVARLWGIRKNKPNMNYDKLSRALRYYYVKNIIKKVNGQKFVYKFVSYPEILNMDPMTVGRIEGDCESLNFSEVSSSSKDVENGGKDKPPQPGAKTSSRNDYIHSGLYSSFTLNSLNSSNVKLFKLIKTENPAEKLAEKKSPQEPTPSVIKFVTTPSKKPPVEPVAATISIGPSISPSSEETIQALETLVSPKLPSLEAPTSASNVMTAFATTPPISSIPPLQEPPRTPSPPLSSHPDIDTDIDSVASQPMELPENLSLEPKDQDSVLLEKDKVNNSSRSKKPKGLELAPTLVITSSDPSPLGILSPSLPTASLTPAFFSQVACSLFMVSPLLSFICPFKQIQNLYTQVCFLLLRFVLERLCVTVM
Outline: as §1

ETV2 = target: T4, ETV2 (Homo sapiens, UniProt O00321 1-342)
T4 sequence: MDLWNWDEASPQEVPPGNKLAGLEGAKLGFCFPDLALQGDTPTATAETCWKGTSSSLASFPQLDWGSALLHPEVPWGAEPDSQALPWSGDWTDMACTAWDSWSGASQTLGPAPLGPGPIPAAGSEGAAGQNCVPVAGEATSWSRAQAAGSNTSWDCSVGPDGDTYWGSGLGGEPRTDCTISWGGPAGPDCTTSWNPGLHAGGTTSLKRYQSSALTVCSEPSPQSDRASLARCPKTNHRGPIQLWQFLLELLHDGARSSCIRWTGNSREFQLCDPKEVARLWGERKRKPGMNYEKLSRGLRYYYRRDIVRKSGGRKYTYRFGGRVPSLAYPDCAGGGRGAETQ
Outline: as §1

ELF3 = target: T5, ELF3 (Homo sapiens, UniProt P78545 1-371)
T5 sequence: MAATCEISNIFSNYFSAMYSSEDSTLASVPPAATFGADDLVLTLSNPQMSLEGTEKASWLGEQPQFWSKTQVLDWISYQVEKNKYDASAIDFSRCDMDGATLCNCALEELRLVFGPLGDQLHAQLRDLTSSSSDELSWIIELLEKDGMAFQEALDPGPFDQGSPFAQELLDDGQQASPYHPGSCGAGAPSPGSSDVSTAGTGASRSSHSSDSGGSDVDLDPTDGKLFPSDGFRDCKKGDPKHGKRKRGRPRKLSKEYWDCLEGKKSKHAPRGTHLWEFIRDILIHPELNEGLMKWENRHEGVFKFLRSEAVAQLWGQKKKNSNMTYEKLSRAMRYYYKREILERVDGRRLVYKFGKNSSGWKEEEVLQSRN
Outline: as §1

ETV1 = ETV1 (Homo sapiens, UniProt P50549 1-477)
ETV1, sequence (P50549 whole entry): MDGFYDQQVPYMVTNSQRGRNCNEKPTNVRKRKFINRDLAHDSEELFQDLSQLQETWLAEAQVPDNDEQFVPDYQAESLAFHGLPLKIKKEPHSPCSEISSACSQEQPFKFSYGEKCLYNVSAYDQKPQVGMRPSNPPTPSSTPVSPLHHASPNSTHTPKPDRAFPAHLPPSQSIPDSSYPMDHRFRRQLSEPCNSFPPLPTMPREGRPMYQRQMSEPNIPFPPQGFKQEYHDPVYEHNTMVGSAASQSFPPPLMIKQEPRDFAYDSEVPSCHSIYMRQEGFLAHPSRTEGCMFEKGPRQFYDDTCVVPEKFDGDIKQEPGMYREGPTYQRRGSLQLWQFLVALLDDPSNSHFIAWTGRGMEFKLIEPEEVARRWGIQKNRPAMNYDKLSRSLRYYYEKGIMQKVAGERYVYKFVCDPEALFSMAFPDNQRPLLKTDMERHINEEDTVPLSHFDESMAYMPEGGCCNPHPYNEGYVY
Outline: as §1

ERF = target: T6, ERF (Homo sapiens, UniProt P50548 1-548)
T6 sequence: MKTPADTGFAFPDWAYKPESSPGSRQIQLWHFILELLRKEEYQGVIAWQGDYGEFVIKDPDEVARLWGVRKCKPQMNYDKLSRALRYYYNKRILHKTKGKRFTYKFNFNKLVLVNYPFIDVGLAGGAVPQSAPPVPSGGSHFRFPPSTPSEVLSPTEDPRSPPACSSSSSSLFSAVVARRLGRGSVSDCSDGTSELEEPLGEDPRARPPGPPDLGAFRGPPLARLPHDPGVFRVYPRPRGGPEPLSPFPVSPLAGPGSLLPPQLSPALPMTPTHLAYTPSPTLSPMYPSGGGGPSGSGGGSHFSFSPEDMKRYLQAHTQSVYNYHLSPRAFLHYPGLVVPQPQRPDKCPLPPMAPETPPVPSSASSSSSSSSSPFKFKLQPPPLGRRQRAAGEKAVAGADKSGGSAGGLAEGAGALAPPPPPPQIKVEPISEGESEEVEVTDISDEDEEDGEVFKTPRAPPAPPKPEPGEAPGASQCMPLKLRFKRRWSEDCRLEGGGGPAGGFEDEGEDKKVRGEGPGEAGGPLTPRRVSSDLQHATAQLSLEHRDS
Outline: as §1

ETV3L = target: T7, ETV3L (Homo sapiens, UniProt Q6ZN32 1-361)
T7 sequence: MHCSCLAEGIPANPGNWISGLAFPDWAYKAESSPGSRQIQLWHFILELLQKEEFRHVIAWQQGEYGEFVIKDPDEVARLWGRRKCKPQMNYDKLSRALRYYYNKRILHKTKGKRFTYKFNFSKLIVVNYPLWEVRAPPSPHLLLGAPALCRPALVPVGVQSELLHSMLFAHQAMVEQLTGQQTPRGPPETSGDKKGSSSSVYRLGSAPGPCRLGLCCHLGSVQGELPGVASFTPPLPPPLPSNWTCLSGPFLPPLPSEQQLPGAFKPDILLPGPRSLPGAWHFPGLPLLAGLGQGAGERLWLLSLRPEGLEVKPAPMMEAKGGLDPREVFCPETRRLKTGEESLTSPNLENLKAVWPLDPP
Outline: as §1

ETS2 = target: T8, ETS2 (Homo sapiens, UniProt P15036 1-469)
T8 sequence: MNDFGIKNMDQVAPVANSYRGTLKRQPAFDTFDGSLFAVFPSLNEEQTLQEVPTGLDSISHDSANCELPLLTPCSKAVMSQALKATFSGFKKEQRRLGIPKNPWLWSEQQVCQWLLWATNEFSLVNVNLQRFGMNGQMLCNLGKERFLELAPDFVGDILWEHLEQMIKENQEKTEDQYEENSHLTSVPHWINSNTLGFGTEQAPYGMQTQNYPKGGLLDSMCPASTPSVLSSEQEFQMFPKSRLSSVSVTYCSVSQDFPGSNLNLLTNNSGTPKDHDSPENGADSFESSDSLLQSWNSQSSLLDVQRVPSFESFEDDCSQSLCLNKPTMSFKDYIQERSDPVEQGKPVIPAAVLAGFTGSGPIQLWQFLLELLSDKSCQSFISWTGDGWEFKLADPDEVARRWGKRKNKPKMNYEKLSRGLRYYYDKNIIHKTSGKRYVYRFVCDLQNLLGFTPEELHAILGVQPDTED
Outline: as §1

SPDEF = target: T9, SPDEF (Homo sapiens, UniProt O95238 1-335)
T9 sequence: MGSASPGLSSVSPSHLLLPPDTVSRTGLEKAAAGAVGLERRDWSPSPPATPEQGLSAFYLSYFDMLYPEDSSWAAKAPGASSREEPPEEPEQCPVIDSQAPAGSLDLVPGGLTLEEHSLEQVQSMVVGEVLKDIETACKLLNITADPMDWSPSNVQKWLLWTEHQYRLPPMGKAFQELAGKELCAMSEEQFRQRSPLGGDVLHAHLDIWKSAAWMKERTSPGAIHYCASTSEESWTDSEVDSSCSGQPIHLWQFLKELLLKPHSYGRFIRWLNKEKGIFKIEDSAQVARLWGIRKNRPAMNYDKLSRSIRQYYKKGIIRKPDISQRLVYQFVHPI
Outline: as §1

ETV7 = target: T10, ETV7 (Homo sapiens, UniProt Q9Y603 1-341)
T10 sequence: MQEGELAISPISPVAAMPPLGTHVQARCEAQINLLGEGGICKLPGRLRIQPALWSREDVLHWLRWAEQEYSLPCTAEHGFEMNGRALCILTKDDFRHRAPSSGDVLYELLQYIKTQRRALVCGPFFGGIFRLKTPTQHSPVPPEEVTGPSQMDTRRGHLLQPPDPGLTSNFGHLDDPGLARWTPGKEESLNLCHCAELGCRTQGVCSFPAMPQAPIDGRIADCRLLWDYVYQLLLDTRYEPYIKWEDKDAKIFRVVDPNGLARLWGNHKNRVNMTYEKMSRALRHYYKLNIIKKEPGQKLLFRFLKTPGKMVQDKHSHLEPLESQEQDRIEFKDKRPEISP
Outline: as §1

ELF5 = target: T11, ELF5 (Homo sapiens, UniProt Q9UKW6-2 1-255)
T11 sequence: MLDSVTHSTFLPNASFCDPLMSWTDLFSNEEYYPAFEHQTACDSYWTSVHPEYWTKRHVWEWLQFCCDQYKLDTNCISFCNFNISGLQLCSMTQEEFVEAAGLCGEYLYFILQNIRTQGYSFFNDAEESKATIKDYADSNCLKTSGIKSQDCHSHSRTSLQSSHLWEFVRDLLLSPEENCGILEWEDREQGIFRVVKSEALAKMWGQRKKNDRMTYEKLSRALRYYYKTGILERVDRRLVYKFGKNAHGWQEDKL
Outline: as §1

ETV3 = target: T12, ETV3 (Homo sapiens, UniProt P41162-2 1-143)
T12 sequence: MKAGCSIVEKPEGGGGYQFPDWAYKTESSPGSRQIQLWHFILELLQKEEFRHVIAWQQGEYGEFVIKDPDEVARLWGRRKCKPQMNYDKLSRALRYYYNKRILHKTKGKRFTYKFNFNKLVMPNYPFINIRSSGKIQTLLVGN
Outline: as §1

ETV6 = ETV6 (Homo sapiens, UniProt P41212 1-452)
ETV6, sequence (P41212 whole entry): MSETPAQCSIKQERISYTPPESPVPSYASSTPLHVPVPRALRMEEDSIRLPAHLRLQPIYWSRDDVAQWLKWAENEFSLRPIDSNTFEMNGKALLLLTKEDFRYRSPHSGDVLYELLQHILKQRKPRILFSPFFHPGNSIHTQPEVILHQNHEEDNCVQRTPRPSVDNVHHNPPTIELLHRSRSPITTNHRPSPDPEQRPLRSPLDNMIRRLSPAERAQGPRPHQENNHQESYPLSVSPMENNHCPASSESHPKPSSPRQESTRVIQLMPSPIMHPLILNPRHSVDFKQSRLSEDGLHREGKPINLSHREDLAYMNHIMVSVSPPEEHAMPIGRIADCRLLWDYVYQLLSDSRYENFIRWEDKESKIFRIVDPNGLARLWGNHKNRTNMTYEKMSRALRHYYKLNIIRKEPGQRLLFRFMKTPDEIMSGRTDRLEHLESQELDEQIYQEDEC
Outline: as §1

Which binding signal (FEV) does the source give for TACCGG here?
Its binding signal is 2.1 fold enrichment (6-mer frequency, TF over GST control).

And the binding signal (ETV5)?
The binding signal was 1.68 fold enrichment (6-mer frequency, TF over GST control).

And the binding signal (SPIC)?
Its binding signal is 1.43 fold enrichment (6-mer frequency, TF over GST control).

And the binding signal (ELF4)?
The binding signal was 1.51 fold enrichment (6-mer frequency, TF over GST control).

And the binding signal (ELK4)?
Its binding signal is 1.4 fold enrichment (6-mer frequency, TF over GST control).

And the binding signal (ETV2)?
Its binding signal is 1.5 fold enrichment (6-mer frequency, TF over GST control).

What about the binding signal (ELF3) of the same sequence?
Its binding signal is 1.78 fold enrichment (6-mer frequency, TF over GST control).

And the binding signal (ETV1)?
Its binding signal is 1.73 fold enrichment (6-mer frequency, TF over GST control).

And the binding signal (ERF)?
Its binding signal is 1.4 fold enrichment (6-mer frequency, TF over GST control).

And the binding signal (ETV3L)?
Its binding signal is 1.47 fold enrichment (6-mer frequency, TF over GST control).

What about the binding signal (ETS2) of the same sequence?
The binding signal was 1.6 fold enrichment (6-mer frequency, TF over GST control).

And the binding signal (SPDEF)?
Its binding signal is 1.77 fold enrichment (6-mer frequency, TF over GST control).

And the binding signal (ETV7)?
The binding signal was 1.36 fold enrichment (6-mer frequency, TF over GST control).

What about the binding signal (ELF5) of the same sequence?
Its binding signal is 1.71 fold enrichment (6-mer frequency, TF over GST control).

What about the binding signal (ETV3) of the same sequence?
The binding signal was 1.76 fold enrichment (6-mer frequency, TF over GST control).

What about the binding signal (ETV6) of the same sequence?
The binding signal was 1.68 fold enrichment (6-mer frequency, TF over GST control).

Which results are given for ATATGT?
binding signal (FEV): 1.11 fold enrichment (6-mer frequency, TF over GST control); binding signal (ETV5): 1.1 fold enrichment (6-mer frequency, TF over GST control); binding signal (SPIC): 1.18 fold enrichment (6-mer frequency, TF over GST control); binding signal (ELF4): 1.14 fold enrichment (6-mer frequency, TF over GST control); binding signal (ELK4): 1.21 fold enrichment (6-mer frequency, TF over GST control); binding signal (ETV2): 1.04 fold enrichment (6-mer frequency, TF over GST control); binding signal (ELF3): 1.14 fold enrichment (6-mer frequency, TF over GST control); binding signal (ETV1): 1.12 fold enrichment (6-mer frequency, TF over GST control); binding signal (ERF): 1.25 fold enrichment (6-mer frequency, TF over GST control); binding signal (ETV3L): 1.17 fold enrichment (6-mer frequency, TF over GST control); binding signal (ETS2): 1.19 fold enrichment (6-mer frequency, TF over GST control); binding signal (SPDEF): 1.13 fold enrichment (6-mer frequency, TF over GST control); binding signal (ETV7): 1.16 fold enrichment (6-mer frequency, TF over GST control); binding signal (ELF5): 1.13 fold enrichment (6-mer frequency, TF over GST control); binding signal (ETV3): 1.1 fold enrichment (6-mer frequency, TF over GST control); binding signal (ETV6): 1.07 fold enrichment (6-mer frequency, TF over GST control)
